# Measured values from article PMC5540273 (PLoS ONE, 2017).
# Values joined by “and” are separate entries in the source; they are usually repeats but may differ in a detail not shown here. Equal values may be shown once. Read-outs that look alike come from different tables or passages of the source.
# How the values were obtained:
# [1] = tested on: ROCK1; conditions: n = 1
# [2] = tested on: ROCK2; conditions: n = 1
# [3] = tested on: ROS1; conditions: n = 1
# [4] = tested on: RPS6KA4(Kin.Dom.1-N-terminal); conditions: n = 1
# [5] = tested on: RPS6KA4(Kin.Dom.2-C-terminal); conditions: concentration: 1 μM, replicates: in singlicate; n = 1
# [6] = tested on: RPS6KA5(Kin.Dom.1-N-terminal); conditions: n = 1
# [7] = tested on: RPS6KA5(Kin.Dom.2-C-terminal); conditions: n = 1
# [8] = tested on: T1, RSK1(Kin.Dom.1-N-terminal); conditions: n = 1
# T1 construct: gene RPS6KA1
# [9] = tested on: T2, RSK1(Kin.Dom.2-C-terminal); conditions: n = 1
# T2 construct: gene RPS6KA1
# [10] = tested on: T3, RSK2(Kin.Dom.1-N-terminal); conditions: n = 1
# T3 construct: gene RPS6KA3
# [11] = concentration: 1 μM, replicates: in singlicate
# [12] = concentration: 1 μM,replicates: in singlicate, 1 µM
# 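Note: KINOMEscan kinase panel screen.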
Compound,"%Inh [1, 11]","%Inh [2, 11]","%Inh [3, 11]","%Inh [4, 11]",%Inh [5],"%Inh [6, 11]","%Inh [7, 11]","%Inh [8, 11]","%Inh [9, 11]","%Inh [10, 11]","%Inh [1, 12]","%Inh [2, 12]","%Inh [3, 12]","%Inh [4, 12]","%Inh [6, 12]","%Inh [7, 12]","%Inh [8, 12]","%Inh [9, 12]","%Inh [10, 12]"
Fc1cccc(COc2nnc(-c3ccc4c(c3)CCO4)o2)c1,0%,0%,0%,0%,30%,0%,9%,0%,43%,0%,–,–,–,–,–,–,–,–,–
Cl.c1ccc(-c2n[nH]cc2-c2ccnc(-c3ccc(CN4CCOCC4)cc3)c2)nc1 [GW776245],0%,0%,0%,0%,0%,0%,44%,0%,17%,34%,–,–,–,–,–,–,–,–,–
Cc1ccc(NC(=O)Nc2cccc(Cl)c2)cc1-c1ccc(C(=O)Nc2ccncc2)cc1 [GSK1398468],0%,13%,0%,24%,0%,10%,39%,23%,0%,0%,–,–,–,–,–,–,–,–,–
CC(=O)Nc1nc2cnc(Nc3cc(NC(=O)c4cccc(CCC#N)c4)ccc3C)nc2s1,14%,15%,0%,0%,0%,15%,2%,0%,0%,5%,–,–,–,–,–,–,–,–,–
O=C(Nc1ccc2c(c1)OCO2)NC1CCN(c2ccnc(Nc3ccc(F)cc3)n2)C1 (stereo not drawn) [GSK1379724],6%,3%,0%,0%,0%,11%,0%,11%,0%,12%,–,–,–,–,–,–,–,–,–
NC(=O)c1nnc2ccccc2c1N,0%,7%,0%,21%,30%,6%,21%,31%,0%,33%,–,–,–,–,–,–,–,–,–
CS(=O)(=O)c1ccc(-c2nc3n(c2-c2ccncc2)CCC3)cc1 [SKF-105942],0%,0%,2%,1%,0%,0%,0%,27%,0%,4%,–,–,–,–,–,–,–,–,–
CCn1c(-c2cccnc2O)nc2cnccc21 [SB-736715],11%,0%,0%,0%,0%,0%,0%,0%,0%,4%,–,–,–,–,–,–,–,–,–
Nc1nc(-c2nccs2)c(-c2ccnc3ccccc23)s1 [GW693542],14%,18%,0%,20%,0%,20%,0%,20%,0%,0%,–,–,–,–,–,–,–,–,–
O=C1NC(=O)C(N2CCc3ccccc32)=C1c1ccccc1Cl [SB-373598],4%,0%,22%,41%,0%,7%,10%,0%,14%,65%,–,–,–,–,–,–,–,–,–
COc1ccc2nc(-c3cccc(C)n3)nc(Nc3ccncc3)c2c1 [GSK204919],13%,5%,4%,12%,0%,25%,0%,2%,7%,0%,–,–,–,–,–,–,–,–,–
Cc1cc(N2Cc3ccccc3C2)nc(Nc2ccc(S(=O)(=O)N3CCOCC3)cc2)n1.Cl [GSK1669917],0%,0%,18%,5%,0%,0%,0%,0%,17%,0%,–,–,–,–,–,–,–,–,–
COc1cc2ncn(-c3cc(OCC4CCCO4)c(C(N)=O)s3)c2cc1OC (stereo not drawn) [GSK204607],0%,0%,8%,0%,3%,9%,8%,13%,0%,0%,–,–,–,–,–,–,–,–,–
O=C(Nc1n[nH]c2nc(-c3nccs3)c(Br)cc12)C1CCCC1 [SB-742609],10%,0%,0%,7%,0%,0%,0%,14%,0%,11%,–,–,–,–,–,–,–,–,–
CSc1nn2c(=O)cc(N3CCOCC3)nc2n1Cc1cccc(C(F)(F)F)c1C [GSK2363608],–,–,–,–,0%,–,–,–,–,–,98.3% and 17%,98.9% and 0%,14% and 0%,28% and 0%,12% and 0%,19% and 9%,20% and 10%,1% and 0%,9% and 2%
CC(C)(C)c1ccc(C(=O)Nc2cn3cc(Cl)ccc3n2)cc1,0%,0%,0%,7%,5%,0%,0%,0%,20%,26%,–,–,–,–,–,–,–,–,–
Cc1cccc(-c2nc(Nc3cccc(C(N)=O)c3)c3ccccc3n2)n1 [GW876019],1%,15%,0%,27%,0%,0%,0%,0%,46%,1%,–,–,–,–,–,–,–,–,–
Cc1cccc(-c2nc(Nc3ccncc3)c3ccccc3n2)n1 [GW855857],0%,0%,0%,20%,0%,0%,4%,0%,8%,0%,–,–,–,–,–,–,–,–,–
